Screening results (PubChem BioAssay)
The list is not random: actives were taken first. Their share in the collection is about 1.6%.
KCNQ2 enhance – enhances the rat KCNQ2 potassium channel; O88943; B-score at 10 µM; hit rate 0.54% among 310,000; AID 2239; CHO-K1 KCNQ2, FluxOR thallium flux fluorescence; hits give high values;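 active = fluorescence ratio B-score at least 3 SD of library B-scores, with initial fluorescence B-score within 3 of them, cut at about 5.3 in these data; same plate scores as AID 2156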;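 note: B-score of peak minus minimum over baseline fluorescence ratio after K+ and Tl+ stimulus; positive B-score means potentiation of KCNQ2 with more thallium influx and brighter signal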
KCNQ2 block – inhibitors of rat KCNQ2 potassium channel. CHO-K1 KCNQ2, FluxOR thallium flux, 20 min; hits give low values. B-score at 10 µM. hit rate 1.1% among 310,000. AID 2156;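 active = fluorescence ratio B-score at most minus 3 library SDs, with starting brightness B-score within 2 library SDs, cut at about -5.5 in these data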
Kir21 conf inh – confirmation of mouse Kir2.1 potassium channel inhibitors; shares compounds with KCNQ2 enhance; Kir2.1-expressing cells, FluxOR thallium flux fluorescence; hits give low values; Tl flux remaining, % of negative control (hits give low values), % at 10 µM; hit rate 41% among 2,300;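 active = Primary-screen hit whose thallium flux fell at least 3 control SD below untreated wells in both duplicates, with normal baseline fluorescence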;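 note: 0% = blank wells without stimulus and 100% = stimulated no-compound controls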
HEK293 Tl flux – counter-screen for Kir2.1 inhibitors: effect in parental HEK293 cells | FluxOR thallium flux fluorescence; 0% = unstimulated blank wells | AID 2105 | FluxOR signal as % of negative control (100 = no effect), % at 10 µM | hit rate 19% among 2,300 | shares compounds with KCNQ2 enhance;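 active = dye signal at least 3 control SD above or below untreated wells in both duplicates, raw fluorescence within 3, either direction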;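 note: percent is based on the flux ratio of peak minus minimum fluorescence over baseline F0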
CHO-K1 Tl ctr – counter-screen for KCNQ2 potentiators: effect in parental CHO-K1 cells. shares compounds with KCNQ2 enhance. FluxOR thallium flux fluorescence; zero = vehicle mean+3SD, 100% = vehicle-minus-blank window. activity increase over 3SD of controls, % at 10 µM. hit rate 43% among 1,200;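 active = signal rise of at least 3 SD above the untreated control mean, in both duplicate wells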;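 note: counter screen of KCNQ2 potentiator hits so any rise reflects channel-independent effects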
KCNQ1 pot spec – human KCNQ1 counter-target activity of KCNQ2 potentiators; shares compounds with KCNQ2 enhance; CHO KCNQ1 stable, FluxOR thallium flux fluorescence; beyond 3SD, as % of vehicle-control signal; activation over 3SD threshold, % at 10 µM; hit rate 28% among 1,200;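 active = fluorescence ratio rise of at least 3 SD of vehicle wells above their mean, in both replicate wells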;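 note: 0% = vehicle mean plus 3 SD and 100% = vehicle minus unstimulated blank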
KCNQ2 pot conf – confirmation of rat KCNQ2 potassium channel potentiators; shares compounds with KCNQ2 enhance; CHO-KCNQ2 cells, FluxOR thallium flux fluorescence; potentiation, less the hit threshold, % at 10 µM; hit rate 68% among 1,200;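 active = fluorescence ratio rising 3 SD or more over the vehicle control mean in both replicates, plus primary screen hit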;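 note: peak minus minimum thallium fluorescence divided by baseline after K/Tl stimulus; 0% = vehicle mean plus 3 SD and 100% = vehicle minus unstimulated blank difference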
Kir2-1 sel – selectivity of KCNQ2 potentiators: effect on mouse Kir2.1. shares compounds with KCNQ2 enhance. activity over 3SD threshold, % at 10 µM. HEK293 Kir2.1, FluxOR thallium flux fluorescence. hit rate 2% among 1,200. AID 2345;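 active = fluorescence ratio rise of at least 3 SD above the vehicle-control mean, seen in both replicates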;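 note: 0% = vehicle mean plus 3 SD and 100% = vehicle minus no-stimulus blank window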
KCNQ2 W236L pot – potentiates the retigabine-insensitive rat KCNQ2 W236L mutant channel; shares compounds with KCNQ2 enhance; CHO KCNQ2-W236L, automated patch clamp current; current increase over 3SD of negative controls (%), hits give high values, % at 25 µM; hit rate 10% among 940;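 active = current increase at least 3 SD of the untreated controls above them in both duplicate recordings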
* hit, by the source's call; i = inactive; . = no result shown.

SMILES	KCNQ2 enhance	KCNQ2 block	Kir21 conf inh	HEK293 Tl flux	CHO-K1 Tl ctr	KCNQ1 pot spec	KCNQ2 pot conf	Kir2-1 sel	KCNQ2 W236L pot
Cc1cccc(C(=O)NNC(=O)c2ccccc2)c1	0.1	i	.	.	.	.	.	.	.
O=C(OCc1nnc(-c2ccc(Cl)cc2)o1)c1ccncc1	.	i	.	.	.	.	.	.	.
COc1ccccc1CNC(=O)C1CCCN(S(=O)(=O)c2cccs2)C1 (centres undefined)	0.51	i	.	.	.	.	.	.	.
COc1cccc(COC(=O)c2cc(S(=O)(=O)N3CCCCC3)ccc2N2CCOCC2)c1OC	0.31	i	.	.	.	.	.	.	.
CC(=O)CC(c1ccccc1)c1c(O)c2ccccc2oc1=O (centres undefined)	0.36	i	.	.	.	.	.	.	.
O=C(NNC1=C(C(=O)C(F)(F)F)CCC1)c1cccnc1	20*	i	i	64%*	-16	-19	35*	-21	.
CC(C)(C)OC(=O)N1CCC[C@H]1c1nnc(SCc2ccccc2Cl)o1	.	i	i	70%*	.	.	.	.	.
c1coc(CN=C2NC(=NCc3ccco3)c3ccccc32)c1	.	i	35%*	i	.	.	.	.	.
COc1ccc(C[C@H]2CN3C(=NC[C@@H]3Cc3ccccc3)N2CCNC(=O)CCC2CCCCC2)cc1	.	i	40%*	i	.	.	.	.	.
O=C(Nc1ccccc1)/C(=C/c1cccc(Br)c1)NC(=O)c1ccco1	0.02	i	.	.	.	.	.	.	.
CC(NC(=O)/C=C/c1ccc(Br)cc1)c1ccccc1 (centres undefined)	4.2	i	.	.	.	.	.	.	.
Cc1csc(NC(=O)CSc2nc(C(C)C)nc3ccccc23)n1	6.2*	i	.	.	18*	-29	1.0*	-70	i
CCC(=NCc1ccccc1)c1c(C(F)(F)F)[nH]n(-c2nc3ccccc3s2)c1=O	.	i	.	.	.	.	.	.	.
Cc1ccc(/C=N/NC(=O)C2(O)c3ccccc3-c3ccccc32)o1	.	i	.	.	.	.	.	.	.
CC(=O)c1ccc(C(=O)Nc2ccc(N3CCOCC3)cc2)cc1	.	i	.	.	.	.	.	.	.
C#CC(CO)N(CCN(Cc1ccccc1)C(C#C)CO)Cc1ccccc1 (centres undefined)	.	i	62%*	i	.	.	.	.	.
CCCCCCCCCCCNC(=O)c1ccoc1C	13*	i	.	.	-20	66*	37*	-64	i
OCCNCc1cccc(OCc2ccc(Cl)cc2)c1	0.57	i	i	i	.	.	.	.	.
O=C(c1ccccc1Br)N1N=C(c2ccccc2)CC1c1ccccc1F (centres undefined)	.	i	.	.	.	.	.	.	.
Oc1ccc2ccccc2c1CN1CCN(C/C=C/c2ccccc2)CC1	1.8	i	.	.	.	.	.	.	.
Cc1ccc(C(OCC(O)CNCc2ccc(F)cc2)c2ccccc2)cc1 (centres undefined)	.	i	34%*	i	.	.	.	.	.
CC1CCN(CCCNC(=O)c2ccc(CSCc3cccc(Cl)c3)o2)CC1	.	i	37%*	i	.	.	.	.	.
CNCCC(Oc1ccc(C(F)(F)F)cc1)c1ccccc1 (centres undefined)	.	i	.	.	.	.	.	.	.
Cc1cccc(-n2ncc3c(NCCCn4ccnc4)ncnc32)c1	.	i	.	.	.	.	.	.	.
CC(C)CC(=O)Nc1ccc(Nc2ccccc2)cc1	1.6	i	.	.	.	.	.	.	.
SMILES	KCNQ2 enhance	KCNQ2 block	Kir21 conf inh	HEK293 Tl flux	CHO-K1 Tl ctr	KCNQ1 pot spec	KCNQ2 pot conf	Kir2-1 sel	KCNQ2 W236L pot
ClC(Br)=C(n1cnc2ccccc21)n1cnc2ccccc21	0.63	i	.	.	.	.	.	.	.
C/C(=C/CCC(C)[C@H]1CC[C@@]2(C)C3=C(CC[C@]12C)[C@@]1(C)CCC(=O)C(C)(C)[C@@H]1CC3)C(=O)O (some centres undefined)	21*	i	i	i	1.4*	-11	-26	-33	.
CCOc1cc(CNCCc2ccc(S(N)(=O)=O)cc2)ccc1OCC(=O)NC(C)(C)C	1.2	i	.	.	.	.	.	.	.
CC(=O)c1c(C)[nH]c(-c2ccccc2)nc1=S	6*	i	i	168%*	41*	-4	-2	-24	i
COC(=O)C1=NN(C(=O)c2ccccc2)C(C)(O)C1 (centres undefined)	1.5	i	.	.	.	.	.	.	.
COCCn1c(SCc2c(F)cccc2Cl)nc2c1c(=O)[nH]c(=O)n2C	.	i	.	.	.	.	.	.	.
